KCNQ2 block: KCNQ2 (rat) channel inhibition | O88943 | CHO-K1 KCNQ2, FluxOR thallium flux, 20 min; stronger effect = lower value | B-score at 10 µM | hit rate 1.1% among 310,000;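 active means fluorescence ratio B-score at most minus 3 library SDs, with starting brightness B-score within 2 library SDs, cut at about -5.5 in these data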
KCNQ2 enhance: KCNQ2 (rat) channel potentiation. hit rate 0.54% among 310,000. O88943. CHO-K1 KCNQ2, FluxOR thallium flux fluorescence; stronger effect = higher value. AID 2239. B-score at 10 µM;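 active means fluorescence ratio B-score at least 3 SD of library B-scores, with initial fluorescence B-score within 3 of them, cut at about 5.3 in these data; same plate scores as AID 2156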;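 further: B-score of peak minus minimum over baseline fluorescence ratio after K+ and Tl+ stimulus; positive B-score means potentiation of KCNQ2 with more thallium influx and brighter signal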
Kir21 conf inh: confirmation of mouse Kir2.1 potassium channel inhibitors; shares compounds with KCNQ2 enhance; Kir2.1-expressing cells, FluxOR thallium flux fluorescence; stronger effect = lower value; Tl flux remaining, % of negative control (stronger effect = lower value), % at 10 µM; hit rate 41% among 2,300;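 active means Primary-screen hit whose thallium flux fell at least 3 control SD below untreated wells in both duplicates, with normal baseline fluorescence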;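 further: 0% = blank wells without stimulus and 100% = stimulated no-compound controls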
Target sequence (P35561 whole entry, looked up): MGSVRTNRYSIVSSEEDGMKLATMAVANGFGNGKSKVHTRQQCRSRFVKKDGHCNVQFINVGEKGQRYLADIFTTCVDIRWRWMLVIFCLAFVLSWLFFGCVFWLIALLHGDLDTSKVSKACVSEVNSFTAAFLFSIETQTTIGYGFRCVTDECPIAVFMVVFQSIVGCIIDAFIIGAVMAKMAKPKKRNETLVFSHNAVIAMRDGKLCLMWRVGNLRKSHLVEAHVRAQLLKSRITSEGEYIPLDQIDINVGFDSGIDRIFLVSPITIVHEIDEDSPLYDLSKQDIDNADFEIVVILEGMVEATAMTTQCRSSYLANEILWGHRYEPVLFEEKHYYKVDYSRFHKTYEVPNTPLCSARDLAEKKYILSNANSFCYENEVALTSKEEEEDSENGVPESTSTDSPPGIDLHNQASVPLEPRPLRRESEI
HEK293 Tl flux: alters thallium flux in parental HEK293 cells, Kir2.1 counter-screen. hit rate 19% among 2,300. FluxOR thallium flux fluorescence; 0% = unstimulated blank wells. shares compounds with KCNQ2 enhance. AID 2105. FluxOR signal as % of negative control (100 = no effect), % at 10 µM;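 active means dye signal at least 3 control SD above or below untreated wells in both duplicates, raw fluorescence within 3, either direction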;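 further: percent is based on the flux ratio of peak minus minimum fluorescence over baseline F0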
CHO-K1 ctr: counter-screen for KCNQ2 potentiators: effect in parental CHO-K1 cells; shares compounds with KCNQ2 enhance; FluxOR thallium flux fluorescence; zero = vehicle mean+3SD, 100% = vehicle-minus-blank window; activity increase over 3SD of controls, % at 10 µM; hit rate 43% among 1,200; AID 2282;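 active means signal rise of at least 3 SD above the untreated control mean, in both duplicate wells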;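 further: counter screen of KCNQ2 potentiator hits so any rise reflects channel-independent effects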
KCNQ1 sel pot: tests whether KCNQ2 potentiators also act on human KCNQ1; hit rate 28% among 1,200; CHO KCNQ1 stable, FluxOR thallium flux fluorescence; beyond 3SD, as % of vehicle-control signal; activation over 3SD threshold, % at 10 µM; shares compounds with KCNQ2 enhance; AID 2283;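 active means fluorescence ratio rise of at least 3 SD of vehicle wells above their mean, in both replicate wells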;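 further: 0% = vehicle mean plus 3 SD and 100% = vehicle minus unstimulated blank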
KCNQ2 pot conf: confirmation of rat KCNQ2 potassium channel potentiators | shares compounds with KCNQ2 enhance | CHO-KCNQ2 cells, FluxOR thallium flux fluorescence | potentiation, less the hit threshold, % at 10 µM | hit rate 68% among 1,200;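 active means fluorescence ratio rising 3 SD or more over the vehicle control mean in both replicates, plus primary screen hit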;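 further: peak minus minimum thallium fluorescence divided by baseline after K/Tl stimulus; 0% = vehicle mean plus 3 SD and 100% = vehicle minus unstimulated blank difference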
Kir2-1 sel: tests whether KCNQ2 potentiators also affect mouse Kir2.1; HEK293 Kir2.1, FluxOR thallium flux fluorescence; hit rate 2% among 1,200; activity over 3SD threshold, % at 10 µM; shares compounds with KCNQ2 enhance;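 active means fluorescence ratio rise of at least 3 SD above the vehicle-control mean, seen in both replicates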;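 further: 0% = vehicle mean plus 3 SD and 100% = vehicle minus no-stimulus blank window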
KCNQ2 W236L MoA: rat KCNQ2 W236L mutant potentiation by KCNQ2 potentiators | shares compounds with KCNQ2 enhance | CHO KCNQ2-W236L, automated patch clamp current | current increase over 3SD of negative controls (%), stronger effect = higher value, % at 25 µM | hit rate 10% among 940 | AID 2558;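 active means current increase at least 3 SD of the untreated controls above them in both duplicate recordings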
Starred values were filed as active, the others as inactive. Hits are enriched below; roughly 1.6% of the tested compounds scored in any of these assays.

`COc1ccccc1C(CCNCc1ccc(N(C)C)cc1)c1ccc(OC(C)C)cc1` (configuration not stated) gave KCNQ2 block inactive.
Cc1ccc(CN(Cc2cccnc2)C(=O)CN2C(=O)COc3ccccc32)o1 was read as KCNQ2 block inactive.
Cc1ccc(C(=O)NCC(=O)OCCCOC(=O)CNC(=O)c2ccc(C)cc2)cc1 was read as KCNQ2 block inactive and KCNQ2 enhance 1.7.
Screening COc1cccc2sc(Nc3nnc(-c4cccs4)o3)nc12 returned KCNQ2 block inactive, KCNQ2 enhance 10*, Kir21 conf inh inactive, HEK293 Tl flux 350%*, CHO-K1 ctr 80*, KCNQ1 sel pot -22, KCNQ2 pot conf 50*, Kir2-1 sel -19 and KCNQ2 W236L MoA inactive.
Screening CC(C)CN(CC(C)C)C(=S)Nc1ccc(Cl)cc1 returned KCNQ2 block inactive and KCNQ2 enhance 0.21.
For Cc1nn(C(C)(C)C)c(OC(=O)c2ccc3c(c2)OCO3)c1Sc1ccccc1 the results were KCNQ2 block inactive.
`O=C(NCCO)C(=O)Nc1cc2c3c(c1)CCC(=O)N3CCC2` gave KCNQ2 block inactive.
CC(=O)Nc1ccc(/C=N/N2CCCCC2)cc1 was read as KCNQ2 block inactive and KCNQ2 enhance 0.1.
For CC(CC(=O)NCc1ccc(F)cc1)c1ccccc1 (configuration not stated) the results were KCNQ2 block inactive and KCNQ2 enhance 2.9.
CSc1ncc(Cl)c(C(=O)Nc2nnc(SC)s2)n1 was read as KCNQ2 block inactive and KCNQ2 enhance 0.02.
Screening CCn1cc(C(=O)N[C@H](C(=O)NCCN2CCOCC2)C(C)C)c(=O)c2cc3c(cc21)OCO3 returned KCNQ2 block inactive and KCNQ2 enhance 0.38.
Screening O=C(CCCC(=O)OCC(Cl)=C(Cl)Cl)Nc1cccc2ccccc12 returned KCNQ2 block inactive.
`O=C(Nc1c2c(nn1-c1ccc(F)cc1)CS(=O)(=O)C2)c1ccc(S(=O)(=O)N2CCOCC2)cc1` gave KCNQ2 block inactive.
Screening CC1CCN(c2ccccc2NC(=S)NC(=O)c2ccco2)CC1 returned KCNQ2 block inactive, KCNQ2 enhance 5.9*, Kir21 conf inh inactive, HEK293 Tl flux inactive, CHO-K1 ctr -5, KCNQ1 sel pot -8, KCNQ2 pot conf -7 and Kir2-1 sel -30.
Screening CC(C(=O)NCc1cccc(Cl)c1)N1C(=O)c2ccccc2C1=O (configuration not stated) returned KCNQ2 block inactive.
Screening O=C(CCc1nc2ccccc2c(=O)[nH]1)OCc1ccc(Cl)cc1Cl returned KCNQ2 block inactive.
For Cc1cccc(OC(=O)Cn2c(C(F)(F)F)nc3ccccc32)c1 the results were KCNQ2 block inactive and KCNQ2 enhance 0.08.
CC1(C)C2CC[C@]3(C)C(CC=C4[C@@H]5C[C@@](C)(CO)[C@@H](O)C[C@]56C[C@@H](OC6=O)[C@]43C)[C@@]2(C)CC[C@@H]1O (some centres not stated) was read as KCNQ2 block inactive and KCNQ2 enhance 1.1.
Screening COc1ccccc1NC(=O)C(=O)NNC(=O)COc1ccc2ccccc2c1 returned KCNQ2 block inactive, KCNQ2 enhance 23*, Kir21 conf inh inactive, HEK293 Tl flux inactive, CHO-K1 ctr 41*, KCNQ1 sel pot -25, KCNQ2 pot conf 28*, Kir2-1 sel -29 and KCNQ2 W236L MoA inactive.
Screening CC(=O)CSc1ncnc2sc3c(c12)CCC(C)C3 (configuration not stated) returned KCNQ2 block inactive, KCNQ2 enhance 15*, Kir21 conf inh inactive, HEK293 Tl flux 455%*, CHO-K1 ctr 1.6*, KCNQ1 sel pot -2, KCNQ2 pot conf 93*, Kir2-1 sel 0 and KCNQ2 W236L MoA inactive.
For COCCN(C(=O)CSc1nnc(-c2cccc(F)c2)n1N)c1c(N)n(Cc2ccccc2)c(=O)[nH]c1=O the results were KCNQ2 block inactive and KCNQ2 enhance 0.08.
For COc1cc(CN2CCC(n3nccc3NC(=O)CCCc3ccccc3)CC2)ccc1F the results were KCNQ2 block inactive.
Screening CCc1nc(SCc2ccccc2C#N)n[nH]1 returned KCNQ2 block inactive.
COc1ccc(/C=N/OCC(=O)OCC(=O)N(C)c2ccccc2)cc1 was read as KCNQ2 block inactive and KCNQ2 enhance 0.19.
`Cc1ccc2[nH]c3c(=O)n(CC(=O)NCCCN4CCN(c5ccc(F)cc5)CC4)ncc3c2c1` gave KCNQ2 block inactive.
Screening COCCNC(=O)[C@@]1(C)C=C[C@@H](Cc2ccccc2)N1C(=O)c1ccccc1 returned KCNQ2 block inactive and KCNQ2 enhance 0.24.
For O=C(N/C=C/c1ccco1)Nc1cccc(Cl)c1 the results were KCNQ2 block inactive, KCNQ2 enhance 14*, Kir21 conf inh inactive, HEK293 Tl flux inactive, CHO-K1 ctr -11, KCNQ1 sel pot -31, KCNQ2 pot conf 61*, Kir2-1 sel -20 and KCNQ2 W236L MoA inactive.
For O=C(CNc1cccc(C(F)(F)F)c1)N/N=C/C1CCCCC1 the results were KCNQ2 block inactive and KCNQ2 enhance 1.4.
For CCOC(=O)N1CCN(Cc2cn[nH]c2-c2cc3ccccc3o2)CC1 the results were KCNQ2 block inactive.
For COCCCNC(=O)c1ccc(Cn2c(=O)c3ccccc3n(CC(=O)NCCc3ccc(OC)c(OC)c3)c2=O)cc1 the results were KCNQ2 block inactive.
Screening CCOC(=O)c1ccc(NC(=O)C2(c3ccccc3)CCOCC2)cc1 returned KCNQ2 block inactive.
Screening Cc1cc(C)c(S(=O)(=O)N2CCC(C(=O)NCc3ccc(Cl)cc3Cl)CC2)c(C)c1 returned KCNQ2 block inactive, KCNQ2 enhance 6*, Kir21 conf inh inactive, HEK293 Tl flux inactive, CHO-K1 ctr -5, KCNQ1 sel pot -52, KCNQ2 pot conf -2 and Kir2-1 sel -36.
Screening CC(C)(C)C(=O)Cn1c(=N)n(Cc2ccccc2Cl)c2ccccc21 returned KCNQ2 block inactive.
Screening O=C(Nc1n[nH]c(=S)s1)c1ccc2ccccc2c1 returned KCNQ2 block inactive, KCNQ2 enhance 6.5*, Kir21 conf inh inactive, HEK293 Tl flux 222%*, CHO-K1 ctr -5, KCNQ1 sel pot 16*, KCNQ2 pot conf 8.2*, Kir2-1 sel -12 and KCNQ2 W236L MoA 18%*.
For OCCCn1c(C2CCCN2c2nc(-c3ccc(Cl)cc3)cs2)nc2cc(Cl)c(N3CCCCC3)cc21 (configuration not stated) the results were KCNQ2 block inactive, KCNQ2 enhance 8.1*, Kir21 conf inh inactive, HEK293 Tl flux inactive, CHO-K1 ctr 13*, KCNQ1 sel pot -21, KCNQ2 pot conf 8.9*, Kir2-1 sel -26 and KCNQ2 W236L MoA inactive.

Screening results deposited in PubChem by Johns Hopkins Ion Channel Center.
